# JMJD2A Tudor inh = qHTS Assay for Inhibitors of JMJD2A-Tudor Domain; Lysine-specific demethylase 4A (Homo sapiens), O75164; AlphaScreen JMJD2A-Tudor / H3K4me3 peptide binding; Potency, µM (titrated, usually from 114 µM), usual class: inhibitors; 390,000 compounds, 4.4% hits; also: nearly all actives have a fitted effect of over 50% in size
# ALOX12 inh = Primary qHTS assay for inhibitors of human arachidonate 12S-lipoxygenase (ALOX12): Round 2; Polyunsaturated fatty acid lipoxygenase ALOX12 (Homo sapiens), P18054; purified 12hLO, xylenol orange hydroperoxide absorbance; Potency, µM (top dose mostly 108 µM), hits mostly inhibitors; 580,000 compounds, 1.1% hits; AID 1671190, 2021
#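 Hydroperoxide product was detected by ferrous iron/xylenol orange as the 573 to 405 nm absorbance ratio. Arachidonic acid at 40 uM (final) was turned over for 30 min at room temperature by 150 nM human 12hLO, pH 7.0 Hepes buffer, after 15 min compound preincubation.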
# G9a block = qHTS Assay for Inhibitors of Histone Lysine Methyltransferase G9a; Histone-lysine N-methyltransferase EHMT2 (Homo sapiens), Q96KQ7; G9a H3K9 monomethylation, AlphaScreen, 2 h; Potency, µM (series often up to 102 µM), usual class: inhibitors; 350,000 compounds, 8.8% hits; also: nearly all actives have a fitted effect of over 75% in size
#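 Readings reflect AlphaScreen signal from monomethyl-H3K9 antibody detection. HMT at 20 nM; substrate b-H3K9 500 nM; cofactor SAM 20 uM; 2 h RT reaction; compounds tested as titrations in qHTS with 15 min preincubation.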
# Sfp inh = qHTS Assay for Inhibitors of Bacillus subtilis Sfp phosphopantetheinyl transferase (PPTase). 4'-phosphopantetheinyl transferase ffp (Bacillus subtilis), Q9F4F7. Biochemical Sfp PPTase activity, qHTS. Potency, µM, hits mostly inhibitors. 310,000 compounds, 3.5% hits. AID 1490, 2009;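 also: the enzyme is Sfp with the accession as filed and its product quenches rhodamine fluorescence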
#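 Sfp 15 nM + cpd, 15 min RT; start w/ rhodamine-CoA 5 uM, BHQ-2-YbbR 12.5 uM (final); 50 mM Hepes pH 7.6, 10 mM MgCl2, 0.01% NP-40, 0.01% BSA; read 525/598 nm at 0 and 30 min.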
# HP1b chromo inh = HTS for Inhibitors of HP1-beta Chromodomain Interactions with Methylated Histone Tails | Chromobox protein homolog 1 (Homo sapiens), P83916 | AlphaScreen HP1-beta / biotin-H3K9me3 peptide binding | Potency, µM (top dose mostly 114 µM), actives largely listed as inhibitors | 390,000 compounds, 0.56% hits; also: nearly all actives have a fitted effect of over 70% in size
#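 HP1-beta protein (50 nM final) preincubated 30 min at room temperature with biotinylated H3(1-18)K9me3 peptide (50 nM) in PBS pH 7.4, 0.01% Tween-20, then compound added for 30 min. AlphaScreen streptavidin donor/nickel chelate acceptor beads (10 ug/mL final), 30 min dark, luminescence read.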
# BAZ2B inh = qHTS Assay for Inhibitors of BAZ2B; Bromodomain adjacent to zinc finger domain protein 2B (Homo sapiens), Q9UIF8; AlphaScreen BAZ2B-H3K14Ac peptide displacement; Potency, µM (top dose mostly 114 µM), actives largely listed as inhibitors; 360,000 compounds, 4.4% hits; AID 504333, 2011; also: nearly all actives have a fitted effect of over 60% in size
# Target sequence (Q9UIF8 whole entry, looked up, the tested form may be a part): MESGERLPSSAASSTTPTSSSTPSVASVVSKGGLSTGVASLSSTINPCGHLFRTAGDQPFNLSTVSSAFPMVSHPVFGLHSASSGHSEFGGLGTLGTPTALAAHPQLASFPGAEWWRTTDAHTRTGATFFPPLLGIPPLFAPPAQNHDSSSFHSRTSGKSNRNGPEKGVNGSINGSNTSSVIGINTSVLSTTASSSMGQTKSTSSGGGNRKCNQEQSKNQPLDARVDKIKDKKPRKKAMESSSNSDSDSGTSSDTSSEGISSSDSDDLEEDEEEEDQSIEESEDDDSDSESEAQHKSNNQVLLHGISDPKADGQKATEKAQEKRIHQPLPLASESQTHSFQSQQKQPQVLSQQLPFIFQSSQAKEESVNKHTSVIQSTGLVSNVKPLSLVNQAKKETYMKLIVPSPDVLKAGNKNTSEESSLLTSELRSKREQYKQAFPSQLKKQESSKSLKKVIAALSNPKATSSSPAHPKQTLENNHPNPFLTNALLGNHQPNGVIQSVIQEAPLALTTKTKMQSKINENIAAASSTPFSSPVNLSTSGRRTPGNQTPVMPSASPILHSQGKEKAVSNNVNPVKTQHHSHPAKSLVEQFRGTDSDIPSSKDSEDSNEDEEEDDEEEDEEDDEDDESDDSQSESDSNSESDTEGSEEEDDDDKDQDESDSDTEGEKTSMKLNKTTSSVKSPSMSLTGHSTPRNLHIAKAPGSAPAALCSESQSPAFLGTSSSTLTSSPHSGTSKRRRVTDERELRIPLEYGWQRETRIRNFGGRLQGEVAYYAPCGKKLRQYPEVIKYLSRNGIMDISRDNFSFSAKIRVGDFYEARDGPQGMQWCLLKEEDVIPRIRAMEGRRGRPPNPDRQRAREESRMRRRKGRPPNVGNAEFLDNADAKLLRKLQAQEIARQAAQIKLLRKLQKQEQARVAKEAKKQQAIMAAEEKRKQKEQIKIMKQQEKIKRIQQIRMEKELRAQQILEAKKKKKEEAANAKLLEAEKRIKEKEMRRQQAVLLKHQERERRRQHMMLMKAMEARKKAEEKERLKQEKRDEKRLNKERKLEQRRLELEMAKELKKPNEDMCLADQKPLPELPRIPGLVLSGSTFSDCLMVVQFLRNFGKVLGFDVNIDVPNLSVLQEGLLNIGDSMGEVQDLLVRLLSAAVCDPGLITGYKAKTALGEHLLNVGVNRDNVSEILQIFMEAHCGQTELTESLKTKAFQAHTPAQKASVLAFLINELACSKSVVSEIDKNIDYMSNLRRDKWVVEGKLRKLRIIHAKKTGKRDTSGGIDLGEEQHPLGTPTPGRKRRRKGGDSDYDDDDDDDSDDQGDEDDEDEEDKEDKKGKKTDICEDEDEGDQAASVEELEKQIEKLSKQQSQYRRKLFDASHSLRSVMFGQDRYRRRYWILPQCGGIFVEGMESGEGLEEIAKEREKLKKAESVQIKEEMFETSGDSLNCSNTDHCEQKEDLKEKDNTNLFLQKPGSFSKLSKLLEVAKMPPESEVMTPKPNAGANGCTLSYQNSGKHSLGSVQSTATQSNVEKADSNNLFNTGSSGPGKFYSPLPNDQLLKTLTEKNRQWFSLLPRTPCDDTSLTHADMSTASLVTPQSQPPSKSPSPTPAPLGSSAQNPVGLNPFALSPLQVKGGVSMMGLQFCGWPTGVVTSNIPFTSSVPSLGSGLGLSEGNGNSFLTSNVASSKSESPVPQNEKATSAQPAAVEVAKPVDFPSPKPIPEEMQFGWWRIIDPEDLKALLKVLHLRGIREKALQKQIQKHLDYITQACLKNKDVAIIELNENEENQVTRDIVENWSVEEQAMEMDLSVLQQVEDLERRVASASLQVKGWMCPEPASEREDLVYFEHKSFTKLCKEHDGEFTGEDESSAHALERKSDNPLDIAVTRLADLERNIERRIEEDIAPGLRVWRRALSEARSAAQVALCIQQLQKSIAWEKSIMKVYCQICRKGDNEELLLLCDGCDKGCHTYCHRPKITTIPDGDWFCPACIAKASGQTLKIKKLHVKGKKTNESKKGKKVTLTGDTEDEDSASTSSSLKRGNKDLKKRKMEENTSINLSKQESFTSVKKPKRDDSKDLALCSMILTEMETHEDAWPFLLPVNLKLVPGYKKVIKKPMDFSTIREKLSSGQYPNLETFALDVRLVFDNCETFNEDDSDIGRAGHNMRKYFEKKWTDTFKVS
#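 BAZ2B (50 nM) with biotin-H3(5-23)K14Ac peptide (50 nM) in PBS pH 7.4, 0.01% Tween-20, preformed 30 min, then compound 30 min at room temperature; top concentration 110uM. AlphaScreen streptavidin donor/nickel chelate acceptor beads (10 ug/mL final), 20 min dark, signal read.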
# Hits are given with their value; – = inactive; ? = inconclusive; · = not tested or not shown; [ ] = remark or other dose. Shown are actives, neighbours in structure and some others; about 8.7% of the full set was active somewhere. Calls follow the shape of the dose curve; as a rule, active = well fitted curve in the direction sought with a large enough effect; inconclusive = small, poorly fitted or top-dose-only effect, or another doubt; inactive = no such curve, though single readings can be large; an effect the other way counts as inactive or inconclusive.
SMILES,JMJD2A Tudor inh,ALOX12 inh,G9a block,Sfp inh,HP1b chromo inh,BAZ2B inh
Cc1ccc(NC(=O)C2CC3CCCC(C2)C3=O)cc1 (stereo not drawn),·,–,·,·,·,·
Cc1c(-c2ccccc2)n[nH]c1C(=O)NN,–,–,39.8µM,–,–,–
Cc1nc(Nc2ccccc2)sc1C(=O)Nc1ccccc1,–,?,·,–,–,–
C=CCn1c(SCC(=O)c2ccc(O)c(O)c2)nnc1-c1cccnc1,–[11.4 µM],–,·,?,25µM,35µM
CCN1C(C(=O)c2ccccc2)=C(OC(=O)C(C)C)c2ccccc2S1(=O)=O,–,–,–,·,–,–
CCCN(CCC)S(=O)(=O)c1cc(Br)cc2c1N(C(=O)CC)CC2,–,–,50.1µM,–,–,–
CC1=C(C(=O)OC(C)(C)C)C(c2ccc(Cl)cc2)N2C(CC(=O)N3CCCC3)=CSC2=N1 (stereo not drawn),·,–,·,·,·,·
CCCN(CCO)Cc1ccc(F)c(Br)c1,14µM,?,16µM,–,?,79µM
c1ccc(OCc2nn3c(Cn4cnc5ccccc54)nnc3s2)cc1,–,?,?,?,?,–
CCn1c2ccccc2c2cc(C(=O)N3CCCCCCNC(=O)CC3)ccc21,·,–,·,·,·,·
CNc1oc(Cc2ccccc2)nc1S(=O)(=O)c1ccc(Cl)cc1,?,?,25µM,–,–,–
CCc1c(C)c2cc(Cl)c(O)c(CN(C)C)c2oc1=O,?,–,–[12.7 µM],–,–,–
NC(=O)c1c(NC(NC(=O)c2ccco2)(C(F)(F)F)C(F)(F)F)sc2c1CCCC2,–,–,?,22.4µM,–,?
C=CCn1c(SCCOc2ccccc2)nnc1C(C)NC(=O)c1ccccc1 (stereo not drawn),–,–,–,–,–,–
COC(CNC(=O)c1ccc(Cn2c(=S)[nH]c3cc4c(cc3c2=O)OCO4)cc1)OC,22.4µM,?,?,–,–,?
Cc1ccc2nc(/C(C#N)=C/c3ccc(-c4cccc([N+](=O)[O-])c4)o3)[nH]c2c1,?,–,7.94µM,–,–,?
Cc1cccc(NC(=O)CCC(=O)OCc2ccc(Br)cc2)c1,–,–,–,–,–,–
O=c1[nH]c2cc(Cl)c(Cl)cc2[nH]c1=O,·,–,–[2.33 µM],–,·,·
O=C(Nc1ccc(F)cc1)C1CC(=O)N(Cc2ccccn2)c2nc3ccccc3n21 (stereo not drawn),·,–,·,·,·,·
O=C(Cc1ccc(Cl)cc1)NC(=S)Nc1ccccc1N1CCOCC1,–,?,?,–,–,–
CN(CC1CCOCC1)C(=O)c1ccc(C(F)(F)F)cc1,·,–,·,·,·,·
CN1/C(=C\C(=O)c2cccs2)C(C)(C)c2ccccc21,–,?,–,–,–,–
COc1ccccc1NC(=O)Cn1ccc2cc(Cl)ccc21,·,–,·,·,·,·
Nc1ccc(-c2c3ccc(=O)cc-3oc3cc(O)ccc23)cc1C(=O)O,?,–,44.7µM,–,?,?
O=C(O)c1cc(N=Cc2c(O)c3ccccc3oc2=O)ccc1O,–,?,50µM,?,–,–
SMILES,JMJD2A Tudor inh,ALOX12 inh,G9a block,Sfp inh,HP1b chromo inh,BAZ2B inh
CC(C)CN1CCN(c2nc3c(c(=O)[nH]c(=O)n3C)n2Cc2ccccc2F)CC1,·,–,·,·,·,·
C=CCNC(=S)NNC(=O)CSc1nc2ccccc2s1,–,–,28µM,–,–,–
O=C(CC1C(=O)NCCN1Cc1ccc(F)cc1Cl)NCc1ccon1 (stereo not drawn),–,–,31.6µM,–,–,–
COc1ccc(Nc2nc(C(=O)NCc3ccco3)cs2)cc1,?,?,?,–,–,79.4µM
O=C(NC(=S)Nc1cccc(NC(=S)NC(=O)c2ccccc2)c1)c1ccccc1,–,14µM,·,·,–,·
O=C(CSc1nc(-c2cccs2)nc2cc(=O)[nH]n12)Nc1ccccc1F,?,–,–[12.7 µM],·,–,?
COc1cc(NC(=S)Nc2cccc(C)n2)cc(OC)c1OC,–,–,–,–,–,–
O=C(N[C@@H](Cc1ccccc1)C(=O)OCc1ccccc1)c1nc[nH]c1C(=O)N1CCNCC1,50µM,–,·,·,–,·
CCn1cnc2cc(NCc3ccc(OC)cc3)ccc21,–,–,8.91µM,–,–,?
CC(C)CCC1(CCNC(C)c2cccs2)CCOC(C)(C)C1 (stereo not drawn),–,–,–,–,–,–
C#CCOCCOCCOCCNc1nc(N2CCN(C(=O)CCCCCCCCCCNC(=O)[C@H](CO)n3cc(CCCCCN)nn3)CC2)nc(N2CCN(C(=O)CCCCCCCCCCNC(=O)[C@H](CCCN=C(N)N)n3cc(C[C@@H](C)CC)nn3)CC2)n1,·,·,–[2.33 µM],·,·,50.1µM
CC1CCCCN1CC(=O)Nc1ccc(Oc2ccccc2)cc1 (stereo not drawn),–,–,–,–,–,–
Clc1ccccc1CNc1n[nH]c(-c2cccs2)n1,·,–,·,·,·,·
COc1ccc(C(C(=O)NC2CCCC2)N(C(=O)c2ccco2)c2ccc(OC)c(OC)c2)cc1 (stereo not drawn),–,–,–,–,–,–
CCc1nc2ccccc2c(=O)n1NC(=O)c1c(O)c2ccccc2n(CC)c1=O,–,–,–,–,–,–
CCOc1cc(C(=O)Nc2ccc(S(=O)(=O)Nc3nnc(CC)s3)cc2)cc(OCC)c1OCC,25µM,–,?,–,–,–
O=C(CCC1CCCC1)Nc1nc2ccccc2s1,·,–,·,·,·,·
CCCOc1ccc(S(=O)(=O)NCCO)cc1,·,–,·,·,·,·
Cc1ccc(-c2cnc(CCC(=O)Nc3nc(C)cs3)o2)cc1,·,–,·,·,·,·
COc1ccc(CCN2CC(C(=O)N(C)Cc3ccc(C)o3)CCC2=O)cc1 (stereo not drawn),–,–,?,22µM,–,–
c1ccc(N2CCN(c3nc(-c4ccccn4)nc4ccccc34)CC2)cc1,?,–,?,–,?,1.78µM
COc1ccc(N2CCN(C(=O)c3cc4c(=O)n(Cc5cccs5)ccc4nc3C)CC2)cc1,?,–,?,·,–,50.1µM
O=C(CSc1ccc2nnc(-c3ccccn3)n2n1)Nc1nccs1,32µM,?,–,–,–,·
CCc1ccc2oc(-c3cccc(NC(=O)c4cc(OC)c(OC)c(OC)c4)c3)nc2c1,·,–,·,·,·,·
O=C(COc1ccccc1)Nc1ccc(Cl)c(-c2nc3ccccc3o2)c1,·,–,·,·,·,·
O=C(Nc1ccc(N2CCCCC2)cc1)c1ccccc1,–,–,?,–,–,–
O=C(C1CC1)N1CC[C@H](c2nc3ccccc3s2)C1,·,–,·,·,·,·

# Compound activity deposited in PubChem BioAssay by National Center for Advancing Translational Sciences (NCATS).
